Results filed as inconclusive are left out. Where a call stands in place of a potency, no number is given. Calls of active or inactive are those of the source. Calls follow the shape of the dose curve; as a rule, active = well fitted cell-killing curve with a large enough effect; inconclusive = small, poorly fitted or top-dose-only effect, or effect the other way; inactive = no such curve, though single readings can be large or run the other way.
Potency is read from the fitted curve at half-maximal effect.

This test in a line: Quantitative High-Throughput drug screen in 47 multiple myeloma cell lines against the NCATS MIPE library collection: KMS26_JCRB cell viability assay (AID 1918975). Also: nearly all actives have a fitted effect of over 45% in size. As to conditions: KMS26 myeloma cells viability, CellTiter-Glo ATP, 48 h; series mostly up to 45.8 µM. The text has this:
PI: Beverly A. Mock Ph.D.
Laboratory of Cancer Biology and Genetics,
Center for Cancer Research, National Cancer Institute,
National Institute of Health, Bethesda, Maryland
Drug resistance and disease progression are common in multiple myeloma (MM) patients, underscoring the need for new therapeutic combinations. […] We hypothesized that effective combinations would reduce MYC expression and enhance p16 activity. […] These preclinical data identify potentially useful drug combinations for evaluation in drug-resistant MM and reveal potential mechanisms of combined drug sensitivity.
Described herein is the primary MIPE qHTS used to cherrypick compounds. Validated compounds were then further tested for potential synergistic activiy.
[1] Peat TJ, Gaikwad SM, Dubois W, Gyabaah-Kessie N, Zhang S, Gorjifard S, Phyo Z, Andres M, Hughitt VK, Simpson RM, Miller MA, Girvin AT, Taylor A, Williams D, D'Antonio N, Zhang Y, Rajagopalan A, Flietner E, Wilson K, Zhang X, Shinn P, Klumpp-Thomas C, McKnight C, Itkin Z, Chen L, Kazandijian D, Zhang J, Michalowski AM, Simmons JK, Keats J, Thomas CJ, Mock BA. Drug combinations identified by high-throughput screening promote cell cycle transition and upregulate Smad pathways in myeloma. Cancer Lett. 2023 Aug 1;568:216284. doi: 10.1016/j.canlet.2023.216284. Epub 2023 Jun 24. PMID: 37356470; PMCID: PMC10408729.
SEQUENCE No. (e.g., 1, 2, 3, etc.); […] (e.g., Cells, Incubation, Reagent, etc.); VALUE and DESCRIPTION.
1; Cells; 5 uL; white, solid bottom 1536-well Greiner assay plate.
2; Compounds; 23 nL; Kalypsis pin tool (Wako USA) equipped with a 1536-well pin head to transfer to the assay plates.
3; Incubation; 48 hours; 37C incubation.
4; Reagent;5uL; CellTiter Glo (Promega).
5; Detector; 425V; Luminescence; Viewlux PerkinElmer.
NOTES (numbers refer to Sequence numbers above)
1. The cell-based screening methods employed in this study were like those previously published. Briefly, the corresponding myeloma cell lines were screened in 1,536-well plates with 500 cells, 5-uL per well for inhibition of cell viability (assessed by measuring ATP levels with CellTiterGlo).
2. NCATS MIPE 4.0 library of approved and investigational drugs were added using the Kalypsis pin tool. Wells treated with DMSO only for 100% viability and media only wells for 0% viability were used as controls.
3. The assay plates were covered and incubated for 48 hours in a 37C, 5% CO2 incubator with controlled humidity.
4. After 48 hours, CellTilter-GloTM luminescent substrate mix (Promega) reagent was added to the assay plate and plates we incubated for 5 min at room temperature.
5. Signal was measured as median relative luminescence units on a ViewLux (PerkinElmer) multiplate reader.
[1] Heske CM, Davis MI, Baumgart JT, Wilson K, Gormally MV, Chen L, Zhang X, Ceribelli M, Duveau DY, Guha R, Ferrer M, Arnaldez FI, Ji J, Tran HL, Zhang Y, Mendoza A, Helman LJ, Thomas CJ. Matrix Screen Identifies Synergistic Combination of PARP Inhibitors and Nicotinamide Phosphoribosyltransferase (NAMPT) Inhibitors in Ewing Sarcoma. Clin Cancer Res. 2017 Dec 1;23(23):7301-7311. doi: 10.1158/1078-0432.CCR-17-1121. Epub 2017 Sep 12. PMID: 28899971; PMCID: PMC6636827.
In general terms: In ATP-based viability assays light output follows the ATP content of the culture.
Regarding `O=P(O)(O)C(O)(Cc1cccnc1)P(=O)(O)O`, the Potency is 0.0017 µM (active).
`CCOC(=O)c1ccc(C#Cc2ccc3c(c2)C(C)(C)CCS3)nc1`: the Potency entry was “inactive”.
`CCN[C@H]1C[C@H](C)S(=O)(=O)c2sc(S(N)(=O)=O)cc21`: the Potency entry was “inactive”.
Regarding `NC(=O)c1ccc2[nH]ccc2c1`, the Potency result is “inactive”.
For the compound `CNCC[C@H](Oc1cccc2ccccc12)c1cccs1`, the Potency was 7.43 µM (active).
Take `Cc1noc(NS(=O)(=O)c2ccc(N)cc2)c1C`: the Potency result was “inactive”.
As for `CC1=NN(c2ccccc2)C(=O)C1`, the Potency entry is “inactive”.
For the compound `COCCCOc1cc(C[C@@H](C[C@H](N)[C@@H](O)C[C@H](C(=O)NCC(C)(C)C(N)=O)C(C)C)C(C)C)ccc1OC`, the Potency result was “inactive”.
As to `Cn1nnc2c(C(N)=O)ncn2c1=O`, the Potency entry is “inactive”.
With `O=C(O)C1CCCN(CCC=C(c2ccccc2)c2ccccc2)C1` (stereo not given), the Potency result is “inactive”.
Under `CN(C)c1ccc(C(=C2C=CC(=[N+](C)C)C=C2)c2ccc(N(C)C)cc2)cc1` stands 0.166 µM (active); under `CC(C)C[C@H](NC(=O)[C@H](CCc1ccccc1)NC(=O)CN1CCOCC1)C(=O)N[C@@H](Cc1ccccc1)C(=O)N[C@@H](CC(C)C)C(=O)[C@@]1(C)CO1`, 0.0132 µM (active).
Consider `CS(=O)(=O)c1ccc([C@@H](O)[C@@H](CO)NC(=O)C(Cl)Cl)cc1`, for which the Potency result is “inactive”.
For `Nc1nc(=S)c2[nH]cnc2[nH]1`, the Potency was 6.62 µM (active).
With `Nc1nc(F)nc2c1ncn2[C@@H]1O[C@H](CO)[C@@H](O)[C@@H]1O`, the Potency was 0.235 µM (active).
Turning to `CC(C)(C)C(=O)OCOP(=O)(COCCn1cnc2c(N)ncnc21)OCOC(=O)C(C)(C)C`, the Potency is 6.62 µM (active).
`COc1cc(NCc2ccc3nc(N)nc(N)c3c2C)cc(OC)c1OC`: the Potency was 5.9 µM (active).
As to `CO[C@@H]1[C@@H](OC(N)=O)[C@@H](O)[C@H](Oc2ccc3c(O)c(NC(=O)c4ccc(O)c(CC=C(C)C)c4)c(=O)oc3c2C)OC1(C)C`, the Potency was 9.35 µM (active).
`NC(=O)N1c2ccccc2CC(=O)c2ccccc21`: the Potency result is “inactive”.
`COc1ncnc(NS(=O)(=O)c2ccc(N)cc2)c1OC`: the Potency result is “inactive”.
With `Cc1ccc(S(=O)(=O)N[C@@H](Cc2ccccc2)C(=O)CCl)cc1`, the Potency was 18.7 µM (active).
With `CN(C)CCc1c[nH]c2ccc(C[C@H]3COC(=O)N3)cc12` the entry was “inactive”; with `Cc1cc(NS(=O)(=O)c2ccc(N)cc2)no1`, “inactive”.
For `CC[C@H](NC(C)C)[C@H](O)c1ccc(O)c2[nH]c(=O)ccc12`, the Potency entry was “inactive”.
Turning to `Cc1ccnc2c1NC(=O)c1cccnc1N2C1CC1`, the Potency result is “inactive”.
Turning to `COC(=O)Nc1nc2ccc(S(=O)c3ccccc3)cc2[nH]1` (stereo not given), the Potency entry was “inactive”.
With `S=P(N1CC1)(N1CC1)N1CC1` the entry was “inactive”.
As for `N[C@@H](C(=O)N[C@@H]1C(=O)N2C(C(=O)O)=C(Cl)CS[C@H]12)c1ccccc1`, the Potency result was “inactive”.
For the compound `C[C@]12C=CC(=O)C=C1CC[C@@H]1[C@@H]2C(=O)C[C@@]2(C)[C@H]1CC[C@]2(O)C(=O)CO`, the Potency entry is “inactive”.
With `Oc1c(Cl)cc(Cl)c2cccnc12` the figure was 14.8 µM (active); with `NNC(=O)c1ccncc1`, “inactive”.
Turning to `NCCCC(O)(P(=O)(O)O)P(=O)(O)O`, the Potency entry was “inactive”.
`CCCc1nc(C)c2c(=O)[nH]c(-c3cc(S(=O)(=O)N4CCN(CC)CC4)ccc3OCC)nn12`: the Potency is 4.69 µM (active).
As for `O=NN(CCCl)C(=O)NC1CCCCC1`, the Potency result was “inactive”.
With `O=C(O)c1cc(=O)[nH]c(=O)[nH]1` the entry was “inactive”; with `CCC(=O)O[C@]1(C(=O)CCl)[C@@H](C)C[C@H]2[C@@H]3CCC4=CC(=O)C=C[C@]4(C)[C@@]3(F)[C@@H](O)C[C@@]21C`, “inactive”; with `COC(=O)Nc1nc2ccc(Sc3ccccc3)cc2[nH]1`, 18.7 µM (active).
In the case of `CCc1c2c(nc3ccc(OC(=O)N4CCC(N5CCCCC5)CC4)cc13)-c1cc3c(c(=O)n1C2)COC(=O)[C@]3(O)CC`, the Potency was 0.166 µM (active).
For the compound `O=C(NCC1CN(c2ccc(N3CCOCC3=O)cc2)C(=O)O1)c1ccc(Cl)s1` (stereo not given), the Potency entry was “inactive”.
For the compound `O=C(O)CSCC(=O)NC1CCSC1=O` (stereo not given), the Potency result was “inactive”.

The values above are taken from PubChem BioAssay (NCATS).
